a7 integrin act: qHTS for Activators of Integrin-Mediated Alleviation for Muscular Dystrophy; Potency, µM (doses to about 38.3 µM), most hits filed as activators; 350,000 tested, 0.064% active; alpha7betagal myoblasts, beta-gal FDG fluorescence, 48 h; also: nearly all actives have a fitted effect of over 60% in size
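alpha7betagal+/- myoblasts (passage 13, 250/well) treated 48 h at 37C with compounds at 1:260 dilution of DMSO stock. Lysed, then beta-galactosidase activity read as FDG fluorescence (ex 480/em 540) after 30 min, with pre-read for autofluorescence.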
AT treatment: qHTS Assay for Identifying a Potential Treatment of Ataxia-Telangiectasia | F2112 A-T fibroblasts, KAP-1 phosphorylation AlphaLISA; neocarzinostatin DNA damage 30 min before lysis | Potency, µM (highest dose often 57.5 µM), usual class: activators | 320,000 tested, 0.19% active | AID 485349, 2010; also: nearly all actives have a fitted effect of over 45% in size
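hTERT-immortalized A-T patient fibroblasts (F2112), 500 cells/well in OPTI-MEM, 1% FBS, got compounds for 60 min, then NCS for 30 min at 37C. Lysates were then assayed for phospho-KAP-1 by AlphaLISA (anti-pKAP1 donor, anti-KAP1 acceptor beads), 6 hr at 25C.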
PTAP TSG101 blk: qHTS Assay for Iinhibitors of HIV-1 Budding by Blocking the Interaction of PTAP/TSG101 | Fluorescence polarization, FITC-PTAP peptide / Tsg101 binding | Potency, µM (highest dose often 115 µM), most hits filed as inhibitors | AID 493005, 2010 | Tumor susceptibility gene 101 protein (Homo sapiens), Q99816 | 340,000 tested, under 10 active; active = well fitted inhibition curve with a large enough effect in the main read-out, with a control signal flat, not every such curve was filed as active; inconclusive = small, poorly fitted or top-dose-only effect, or effect the other way, or a change in a side signal; inactive = no such curve, though single readings can be large or run the other way
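Steps: Tsg101 binding domain dispensed (10 uM final), compounds pinned in DMSO, FITC-labeled PTAP-motif peptide added (50 nM final); after 20 min binding at room temperature, polarization measured.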
GALK inhibitor: qHTS Assay for Inhibitors of Human Galactokinase (GALK). 270,000 tested, 0.007% active. P51570. Potency, µM (highest dose often 57.5 µM), usual class: inhibitors. Purified GALK, Kinase-Glo residual ATP luminescence
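Kinase-Glo Plus luminescence measured ATP left after a 1 h room-temperature reaction. The reaction used 5 nM GALK, 100 uM galactose and 35 uM ATP at pH 8.0 (20 mM HEPES, 5 mM MgCl2, 60 mM NaCl, 1 mM DTT, 0.01% BSA).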
S-ASM inh: Inhibitors of Secretory Acid Sphingomyelinase (S-ASM): qHTS. placental ASM, HMU-PC fluorogenic substrate, 60 min. Potency, µM (titrated, usually from 57.5 µM), usual class: inhibitors. 340,000 tested, 0.006% active
Target sequence (P17405 47-631 limits assumed): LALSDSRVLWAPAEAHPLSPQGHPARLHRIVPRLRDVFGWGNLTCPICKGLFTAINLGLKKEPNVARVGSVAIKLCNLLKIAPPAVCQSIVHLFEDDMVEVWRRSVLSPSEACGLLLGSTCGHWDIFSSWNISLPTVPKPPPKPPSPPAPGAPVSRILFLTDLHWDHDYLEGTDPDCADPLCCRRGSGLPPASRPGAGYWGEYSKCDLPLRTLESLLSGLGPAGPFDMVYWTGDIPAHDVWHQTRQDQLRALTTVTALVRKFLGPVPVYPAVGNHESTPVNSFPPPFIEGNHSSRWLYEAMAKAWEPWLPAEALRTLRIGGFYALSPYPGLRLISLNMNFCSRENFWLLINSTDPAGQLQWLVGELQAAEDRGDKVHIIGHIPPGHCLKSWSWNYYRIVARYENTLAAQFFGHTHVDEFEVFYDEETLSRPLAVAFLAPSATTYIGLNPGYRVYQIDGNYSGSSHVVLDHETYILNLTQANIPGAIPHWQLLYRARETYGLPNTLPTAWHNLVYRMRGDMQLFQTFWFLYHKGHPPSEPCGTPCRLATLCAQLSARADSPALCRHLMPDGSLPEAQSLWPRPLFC
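Human placenta-derived ASM preincubated with compound 10 min at room temperature, then reacted with 9 uM (final) fluorogenic HMU-PC substrate for 60 min at 37 C. Stop solution raises pH to 10; fluorescence read at Ex 386/Em 447 nm.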
Mito fusion yeast: qHTS Assay for Small Molecule Inhibitors of Mitochondrial Division or Activators of Mitochondrial Fusion. S. cerevisiae fusion-defective mutant growth rescue, CellTiterGlo 48 h. Potency, µM (highest dose often 46.1 µM), usual class: activators. 320,000 tested, 0.23% active. AID 485298, 2010; also: nearly all actives have a fitted effect of over 45% in size
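Temperature-sensitive fusion-defective S. cerevisiae (e.g. fzo1-1, mgm1-5) were grown with compound in YPEG medium (3% ethanol, 3% glycerol) for 48 hours at 37C. Growth rescue was measured as viability by CellTiterGlo luminescence after 10 minutes at ambient.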
A number is an active result; - = inactive; ? = inconclusive; . = not tested or not shown; [ ] = dose if it differs, or a comment. An excerpt weighted towards active compounds, which were near 0.46% of everything screened. Unless noted, calls follow the shape of the dose curve; as a rule, active = well fitted curve in the direction sought with a large enough effect; inconclusive = small, poorly fitted or top-dose-only effect, or another doubt; inactive = no such curve, though single readings can be large; an effect the other way counts as inactive or inconclusive.

SMILES	a7 integrin act	AT treatment	PTAP TSG101 blk	GALK inhibitor	S-ASM inh	Mito fusion yeast
CSc1ncccc1C(=O)Nc1nc2ccc(Oc3ccccc3)cc2s1	?	-	-	-	-	13µM
COc1ccc2nc(NC(=O)c3ccccc3C(=O)O)sc2c1	-	-	-	-	-	-
OCCCNc1nc(-c2ccc(Cl)cc2)nnc1-c1ccc(Br)cc1	-	-	-	-	-	13µM
Cc1ccc(NC(=S)Nc2cccc3cnccc23)cc1	-	-	-	-	-	-
Cc1ccc(S(=O)(=O)c2c(N)n(Cc3ccco3)c3nc4ccccc4nc23)cc1	-	32µM	-	-	-	-
Cc1nc2ccc(S(=O)(=O)Nc3ccc(-c4nc5cccnc5s4)cc3)cc2s1	-	-	-	.	-	?
Cc1ccc(-c2nc3cnccn3c2Nc2c(C)cccc2C)o1	-	16µM	-	-	-	-
O=c1onc2cnc3ccccc3n12	.	.	.	.	.	9.2µM
COc1ccc(CCNC(=O)C2CC(O)CN2S(=O)(=O)c2ccc(Cl)cc2)cc1OC (stereo not drawn)	-	-	-	.	?	.
COCCn1c(=N)c(S(=O)(=O)c2ccc(F)cc2)cc2c(=O)n3ccccc3nc21	-	-	-	-	-	-
O=C1Nc2ccc(I)cc2/C1=C/c1cc(Br)c(O)c(Br)c1	.	.	.	.	.	0.46µM
Cc1ccc(-c2nc3ncccn3c2Nc2ccccc2C)o1	-	-	-	-	-	-
COc1ccc(OC)c(NS(=O)(=O)c2cc3c4c(c2)CCN4C(=O)CC3)c1	-	-	-	.	-	-
COc1ccccc1OC(=O)Nc1ccc(Cl)cc1	-	0.71µM	-	-	-	-
OC(CN1CCN(c2ccc(F)cc2)CC1)c1ccc(Cl)cc1 (stereo not drawn)	-	-	-	-	-	-
CCc1nc(-c2ccc(-c3ccc(OC)cc3)nc2OC)no1	-	-	-	-	-	-
Cc1nc2ccc(S(=O)(=O)Nc3cccc(-c4nc5cccnc5s4)c3)cc2s1	-	-	-	.	-	16µM
C=CCn1c(NS(=O)(=O)c2ccccc2)c(S(=O)(=O)c2ccc(C)cc2)c2nc3ccccc3nc21	-	22µM	-	-	-	-
CC1CCN(C(=O)c2cccc(S(=O)(=O)N3CCN(c4ccccc4)CC3)c2)CC1	-	-	-	.	-	18µM
O=C(NCc1ccco1)C(c1ccncc1)N(C(=O)Cn1nnc2ccccc21)c1ccccc1F (stereo not drawn)	-	-	-	-	-	-
Cc1ccc(Cl)cc1N1CCN(C(=O)CCS(=O)(=O)c2cccc3nonc23)CC1	-	-	-	-	.	14µM
COCC(=O)N1CCC(Oc2ccc(C(=O)N3CCCCCC3)cc2)CC1	-	-	-	-	-	-
O=S(=O)(Nc1ccc(-c2nc3cccnc3s2)cc1)c1ccccc1F	-	16µM	-	-	-	-
O=C(/C=C/c1cccs1)Nc1cccc(NC(=O)/C=C/c2cccs2)n1	-	-	-	-	-	14µM
Cc1nc2cc(NS(=O)(=O)c3c(C)c(C)cc(C)c3C)ccc2s1	-	-	-	-	-	35µM
SMILES	a7 integrin act	AT treatment	PTAP TSG101 blk	GALK inhibitor	S-ASM inh	Mito fusion yeast
O=C(c1cccc(S(=O)(=O)N2CCN(c3ccc(F)cc3)CC2)c1)N1CCCCCCC1	-	-	-	.	-	16µM
CC(C)c1ccc(C(O)P(=O)(OC2CCCCC2)OC2CCCCC2)cc1 (stereo not drawn)	-	-	-	-	-	13µM
CC(=O)Nc1ccc(S(=O)(=O)Nc2ccccc2C(=O)NCc2cccnc2)cc1	-	-	-	-	-	10µM
Cc1ccc2c(c1)/C(=C/c1ccccc1)C(=O)N2	-	-	-	.	-	-
Cc1nnc(SCC(=O)NC(=O)Nc2ccc3c(c2)OCCO3)n1N	-	0.71µM	-	-	-	-
CCCCCCc1cc2cc(S(=O)(=O)c3ccc(Cl)cc3)c(=O)oc2cc1O	-	?	-	.	-	-
N#Cc1ccc2c(c1)C[C@]1(c3ccsc3)Oc3c(c(=O)oc4ccccc34)C2O1	.	-[11.5 µM]	.	.	.	-[9.22 µM]
C=CCN1C(=O)S/C(=C/c2ccc(Sc3nc4ccccc4[nH]3)o2)C1=O	-	-	-	-	-	22µM
CCCCS(=N)(=O)CC[C@H](N)C(=O)O (stereo partly drawn)	.	.	.	.	.	-
CCOC(=O)c1c(/C=N/Nc2ccccc2)c2sc(C)cc2n1C	.	-	.	.	.	-
Nc1ccc(C(=O)OCC(=O)N2CCc3ccccc3C2)cc1[N+](=O)[O-]	-	-	-	-	-	11µM
OCCCNc1nc(-c2ccccc2)c2cc(Br)ccc2n1	-	40µM	-	-	-	-
Cc1snc(S(=O)(=O)/C(C#N)=N/Nc2cccc(C(F)(F)F)c2)c1C#N	-	-	-	28µM	?	-
COc1ccc(CNC(=O)Cn2cc(C)c(=O)[nH]c2=O)cc1	-	.	-	.	-	.
O=C(O)CC1NC(=S)N(c2ccccc2)C1=O (stereo not drawn)	-	-	-	-	-	-
O=C(Nc1ccccc1N1CCCC1)c1ccccc1F	-	-	-	-	-	-
O=C(CSc1nc2ccccc2o1)NC1CCS(=O)(=O)C1 (stereo not drawn)	-	-	-	.	-	.
O=c1c(O[C@@H]2O[C@H](CO)[C@H](O)[C@H](O)[C@H]2O)c(-c2ccc(O)c(O)c2)oc2cc(O)cc(O)c12	.	.	.	-	.	-
CCCCCCc1cc2cc(S(=O)(=O)c3ccc(C)cc3)c(=O)oc2cc1O	-	28µM	-	.	-	-
Cc1ccc(NC(=O)NCc2nc3ccccc3n2C)cc1	4.5µM	-	-	-	-	-
O=C(Oc1ccccc1C(=O)Nc1ccccc1)c1ccccc1Br	-	-	-	-	-	16µM
COc1cccc(CNc2ncc(-c3ccc(Br)cc3)n2C)c1	.	.	.	.	.	-
COCCn1c(=N)c(S(=O)(=O)c2ccc(Br)cc2)cc2c(=O)n3ccccc3nc21	4.5µM	-	-	-	-	-
CCOC(=O)c1cc(C#N)c(Oc2ccccc2)nc1-c1ccccc1	-	-	-	-	-	13µM
CC(=O)c1cccc(OCC(O)CNCC2COc3ccccc3O2)c1 (stereo not drawn)	-	50µM	-	-	-	.

Screening data from PubChem.
